Source: PubChem BioAssay (National Center for Advancing Translational Sciences (NCATS))
This is a sample that favours compounds with a hit; in the whole collection about 0.4% have one here.
TRPV1 agonist: activates the human vanilloid receptor TRPV1. 320,000 compounds, 0.19% hits. Q8NER1. activation, % at 8.33 µM. TRPV1-expressing cells, Fluo-8 calcium influx, agonist mode; in the data active = activation above about 80%; inconclusive = between about 30% and that limit
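TRPV1-expressing cells were cultured overnight at 35.5C and loaded with Fluo-8 calcium dye for 40 to 90 min at room temperature. After a 10 s baseline, compound was added and calcium influx was read kinetically for 3 min (ex 480/em 520 nm).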
TRPML1 inh: blocks the human TRPML1 channel. Q9GZU1. TRPML1-inducible cells, Ca2+ dye fluorescence, FDSS; active compounds read low; inhibition of EC80 agonist-evoked calcium signal. activity change, negative = inhibition, % (concentration not given with the values). 390,000 compounds, 0.02% hits. AID 624415; in the data active = activity change below about -50%; inconclusive = between about -30% and that limit;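 also: stimulus is agonist 54-4 at its EC80 concentration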
Target sequence (Q9GZU1 whole entry, looked up): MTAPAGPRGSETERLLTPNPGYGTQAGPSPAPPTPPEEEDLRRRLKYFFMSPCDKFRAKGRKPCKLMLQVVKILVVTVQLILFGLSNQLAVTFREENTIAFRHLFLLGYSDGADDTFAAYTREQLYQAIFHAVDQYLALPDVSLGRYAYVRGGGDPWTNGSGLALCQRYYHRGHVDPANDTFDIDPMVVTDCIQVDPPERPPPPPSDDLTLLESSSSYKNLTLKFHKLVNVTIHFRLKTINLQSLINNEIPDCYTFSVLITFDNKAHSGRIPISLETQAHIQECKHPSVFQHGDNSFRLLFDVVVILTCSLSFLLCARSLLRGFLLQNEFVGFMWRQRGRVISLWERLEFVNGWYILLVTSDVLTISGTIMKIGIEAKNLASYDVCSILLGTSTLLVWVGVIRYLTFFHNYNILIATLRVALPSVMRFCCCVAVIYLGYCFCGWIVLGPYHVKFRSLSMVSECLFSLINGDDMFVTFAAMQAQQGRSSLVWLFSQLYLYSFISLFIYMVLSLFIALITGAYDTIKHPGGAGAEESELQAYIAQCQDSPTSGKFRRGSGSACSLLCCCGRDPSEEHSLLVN
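Calcium fluorescence in TRPML1-DL cells induced overnight with Tet: a 110 s read after compound pin addition, then a 110 s antagonist read after challenge with 54-4 at 4 uM final (EC80).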
TRPML1 ag: agonists of human TRPML1 channel; Q9GZU1; TRPML1-expressing cells, Ca2+ dye fluorescence, FDSS; activation, % (test concentration not listed); 410,000 compounds, 0.12% hits; AID 624414; in the data active = activation above about 50%; inconclusive = mostly about 30% to 49%
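Tetracycline-induced TRPML1-DL cells are seeded and incubated overnight before loading with a no-wash Ca2+ dye and quencher. Agonist activity is taken from the 110 s fluorescence read following compound pin-transfer on an FDSS, before EC80 54-4 challenge.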
USP1 inh: USP1/UAF1 (human) deubiquitinase inhibition; O94782; AID 743255; Potency, µM (doses to about 57.1 µM), hits mostly inhibitors; recombinant USP1/UAF1, Ub-Rhodamine cleavage fluorescence; 390,000 compounds, 0.23% hits; active = well fitted inhibition curve with a large enough effect; inconclusive = small, poorly fitted or top-dose-only effect; inactive = no such curve, though single readings can be large or run the other way; also: nearly all actives have a fitted effect of over 60% in size
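1 nM enzyme complex + cpd, 15 min RT; start with Ub-Rho 150nM final; kinetic fluorescence ex 480/em 540, 6 reads q60 s. Buffer 50mM HEPES pH 7.8, 0.5mM EDTA, 0.1 mg/ml BSA, 1mM TCEP, 0.01% Tween-20.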
TRPV1 potentiator: human TRPV1 potentiation. potentiation, % at 8.33 µM. AID 540277. TRPV1-expressing cells, Fluo-8 calcium influx, capsaicin EC20 potentiation. Q8NER1. 320,000 compounds, 0.02% hits; in the data active = potentiation above about 80%; inconclusive = between about 30% and that limit
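TRPV1-expressing cells were cultured overnight at 35.5C and loaded with Fluo-8 calcium dye for 40 to 90 min at room temperature. After a 10 s baseline, compound was added and calcium influx was read kinetically for 3 min (ex 480/em 520 nm).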
Large screens that a line does not name were inactive; ! = not active in a repeat.

NC(=O)c1sc2nc3c(c(-c4ccco4)c2c1N)CCCC3	none
O=C(N/N=C/c1ccc(Cl)cc1)c1n[nH]c2c1CCCC2	TRPV1 agonist inconclusive
COc1ccc(NC(=O)CCSc2nc(-c3ccco3)cc(C(F)(F)F)n2)cc1OC	none (no result: TRPV1 agonist, TRPV1 potentiator)
Cc1ccccc1NC(=O)C(=O)N/N=C/c1cccc(Br)c1	TRPV1 agonist inconclusive
CCOC(=O)c1ccc(NC(=O)/C=C/c2cccs2)cc1	TRPV1 agonist 83.8
O=C1c2cccc3c(N4CCCCC4)ccc(c23)C(=O)N1c1cccc(O)c1	TRPV1 agonist inconclusive, TRPML1 ag 88, USP1 inh inconclusive
Cc1ccc(S(=O)(=O)N2C[C@@H]3[C@H]4CC[C@H](C4)[C@@H]3[C@@H](C)C2CC(=O)c2ccccc2)cc1 (stereo not given in full)	none (no result: TRPV1 agonist, TRPV1 potentiator)
CC(=O)N1N=C(c2ccccc2)OC1(C)CC(=O)Nc1ccccc1 (stereo not given)	none
CC(=O)Nc1ccc(Sc2ncccc2C(=O)Nc2cc(Cl)cc(Cl)c2)cn1	USP1 inh inconclusive
CC(=O)O[C@H]1C(=O)[C@]2(C)[C@H]([C@H](OC(=O)c3ccccc3)[C@]3(O)C[C@H](OC(=O)[C@H](O)[C@@H](NC(=O)c4ccccc4)c4ccccc4)C(C)=C1C3(C)C)[C@]1(OC(C)=O)CO[C@@H]1C[C@@H]2O	none (no result: TRPV1 agonist, TRPV1 potentiator)
CN(/N=C/c1cccs1)c1cc(=O)n(C)c(=O)[nH]1	none
C=CCC1[C@H](C)[C@H]2[C@@H]3CC[C@@H](C3)[C@H]2CN1S(=O)(=O)c1ccc(C)cc1 (stereo not given in full)	TRPML1 ag 54.0 (no result: TRPV1 agonist, TRPV1 potentiator)
O=C1/C(=C/C=C/c2ccccc2)Oc2c1ccc(O)c2CN1CCN(CCO)CC1	USP1 inh inconclusive
O=C1CCCN1CCCNc1nc(NCc2cccs2)nc2ccsc12	TRPML1 ag 57.1 (no result: TRPV1 agonist, TRPML1 inh, USP1 inh, TRPV1 potentiator)
CC1CC(C)(C)CC2(C1)NC(=O)N(CC(=O)Nc1cc([N+](=O)[O-])ccc1F)C2=O (stereo not given)	none
COCCn1c(N)c(C(=O)NCC2CCCO2)c2nc3ccccc3nc21 (stereo not given)	USP1 inh 25µM
O=C(Nc1ccc(N2CCCCC2)cc1)c1ccc2ccccc2n1	TRPV1 agonist inconclusive, TRPML1 inh inconclusive, TRPML1 ag 87.2
COc1cc(Cl)c(S(=O)(=O)NCCc2c(C)[nH]c3c(C)cccc23)cc1Cl	none (no result: TRPV1 agonist, TRPV1 potentiator)
O=C(Cc1cccs1)Nc1cccc(-c2ccc3nncn3n2)c1	TRPV1 potentiator 85
CC(=O)OC1C(N2CCCCC2)c2c(ccc(/C=C/C(=O)N3CCCCC3)c2O)OC1(C)C (stereo not given)	TRPV1 agonist 81
CN1C(=O)c2cccc3c(Cl)ccc(c23)C1=O	none
O=C(CCCn1c(=O)[nH]c2ccc(Br)cc2c1=O)NCc1ccc(Cl)cc1	none
CCc1ccc(NC(=O)c2cc(C(C)C)on2)cc1	TRPV1 agonist 82.1
CCCCCCCCC(=O)NC(NC(=S)N1CCOCC1)C(Cl)(Cl)Cl (stereo not given)	TRPV1 agonist 83
CN1CCN(c2ccc(S(=O)(=O)N3CCCCC3)cc2NC(=O)COc2ccc(F)cc2)CC1	TRPV1 potentiator inconclusive
CCN(Cc1ccccc1)Cc1c(F)cccc1F	none
CCOc1ccccc1CNC(=O)CCCn1ccc2cc(S(=O)(=O)N3CCCC3)ccc21	none
O=C(Cn1c(/C=C/c2ccccc2)nc2ccccc21)Nc1ccc(F)cc1	none
CSc1cccc(NC(=O)/C=C/c2ccccc2)c1	TRPV1 agonist inconclusive
COC(=O)c1ccc(C)cc1C1CN=NC12Cc1cc(C)ccc1C2=O (stereo not given)	TRPML1 ag 95.4, USP1 inh inconclusive (no result: TRPV1 agonist, TRPV1 potentiator)
C=C[C@@H]1c2ccccc2N(S(=O)(=O)c2ccc(C)cc2)[C@H](c2ccccc2)C1(C#N)C#N	TRPML1 ag 63!, USP1 inh inconclusive
COc1cccc(CC(=O)Nc2ccc(S(=O)(=O)N3CCOCC3)cc2)c1	none
O=c1[nH]c2c(s1)C=Nc1ccccc1N2	USP1 inh 28µM
Cc1ccc(NC2CCCN(C(=O)CCC(=O)c3ccccc3)C2)cc1C (stereo not given)	TRPV1 agonist 92
CC(C)(C)CC(C)(C)N=C1Nc2cc(Cl)c(Cl)cc2NC12C[C@H]1CCC(=O)N3CC[C@@H](C2)[C@@H]13 (stereo not given in full)	USP1 inh inconclusive (no result: TRPV1 agonist, TRPV1 potentiator)
N#Cc1c(NC(=O)c2ccc(Br)o2)n(-c2ccccc2)c2nc3ccccc3nc12	USP1 inh 6.31µM
COc1ccc(-n2nnnc2C2CCN(S(=O)(=O)c3ccc(C)cc3)CC2)cc1	none (no result: TRPV1 agonist, TRPV1 potentiator)
CSc1ccc(/C=C/C(=O)Nc2ccccc2)cc1	TRPV1 agonist 90
CNc1ccc2c3c(cccc13)C(=O)N(C)C2=O	TRPV1 agonist 103, TRPML1 ag 78
COc1cc(CNC(=O)CCCC/C=C\C(C)C)ccc1O	TRPV1 agonist 80.4 (no result: TRPML1 inh, TRPML1 ag, USP1 inh)
NS(=O)(=O)c1ccc(NC(=O)/C=C/c2cccs2)cc1	TRPV1 agonist inconclusive
O=C(CCS(=O)(=O)c1nc(-c2cccs2)cc(C(F)(F)F)n1)Nc1ccc(OC(F)(F)F)cc1	USP1 inh 14µM (no result: TRPV1 agonist, TRPV1 potentiator)
COc1ccccc1-[n+]1c(C)cc(/C=C2\Sc3ccccc3N2C)cc1C	TRPV1 agonist inconclusive, TRPML1 ag 65, USP1 inh inconclusive, TRPV1 potentiator inconclusive
Cc1cc(C)c(C#N)c(SCC(=O)CC(=O)OC(C)C)n1	none
COc1ccc(C(=O)NNC(=S)NC(=O)C(C)(C)C)cc1	TRPV1 agonist inconclusive, TRPML1 ag 50.7
N=C1/C(=C\c2coc3ccc(O)cc3c2=O)C(=O)N=C2SC=CN12	TRPML1 ag inconclusive, USP1 inh 28µM
CC(C)Cn1c(N)c(C(=O)NCC2CCCO2)c2nc3ccccc3nc21 (stereo not given)	none
O=C(CSc1nnc(CNc2ccccc2)o1)c1ccc2c(c1)OCCO2	USP1 inh inconclusive
CCCCn1nc(NC(=O)COC)c2cc3ccc(C)cc3nc21	TRPV1 agonist 89
NS(=O)(=O)c1ccc(N=Nc2c[nH]c(=O)c(O)c2)cc1	USP1 inh 28µM
Cc1cc(C)cc(NC(=S)N2CCCC2)c1	none
O=C(CC1CCCC1)N1CCCC(Nc2cccc(F)c2)C1 (stereo not given)	TRPV1 agonist 84
COC(=O)CCCC1=CC2=CC(=O)C(C)(OC(=O)c3cccs3)C(=O)C2=CN1c1ccc(OC)cc1 (stereo not given)	TRPV1 potentiator inconclusive
N#C/C(=C\c1ccc(N2CCCCC2)o1)C(=O)Nc1cccc(Br)c1	TRPV1 agonist inconclusive, TRPML1 inh inconclusive, TRPML1 ag 119, USP1 inh 28µM
CCCCCC(=O)NC(NC(=S)N1CCOCC1)C(Cl)(Cl)Cl (stereo not given)	TRPV1 agonist 83
O=C1C(N2CCOCC2)=C(n2nnc3ccccc32)C(=O)c2ccccc21	USP1 inh 14.1µM
